Screens deposited in PubChem by National Center for Advancing Translational Sciences (NCATS).
An excerpt weighted towards active compounds, which were near 7.4% of everything screened.
FLuc modulator = counter-screen for miR-21 project: firefly luciferase inhibitors or activators. P08659. purified FLuc, Km substrates, luminescence inhibition. Potency, µM (top dose mostly 57.5 µM), actives largely listed as inhibitors. 360,000 compounds, 6.9% hits; further: nearly all actives have a fitted effect of over 55% in size
Target sequence (P08659 whole entry, looked up): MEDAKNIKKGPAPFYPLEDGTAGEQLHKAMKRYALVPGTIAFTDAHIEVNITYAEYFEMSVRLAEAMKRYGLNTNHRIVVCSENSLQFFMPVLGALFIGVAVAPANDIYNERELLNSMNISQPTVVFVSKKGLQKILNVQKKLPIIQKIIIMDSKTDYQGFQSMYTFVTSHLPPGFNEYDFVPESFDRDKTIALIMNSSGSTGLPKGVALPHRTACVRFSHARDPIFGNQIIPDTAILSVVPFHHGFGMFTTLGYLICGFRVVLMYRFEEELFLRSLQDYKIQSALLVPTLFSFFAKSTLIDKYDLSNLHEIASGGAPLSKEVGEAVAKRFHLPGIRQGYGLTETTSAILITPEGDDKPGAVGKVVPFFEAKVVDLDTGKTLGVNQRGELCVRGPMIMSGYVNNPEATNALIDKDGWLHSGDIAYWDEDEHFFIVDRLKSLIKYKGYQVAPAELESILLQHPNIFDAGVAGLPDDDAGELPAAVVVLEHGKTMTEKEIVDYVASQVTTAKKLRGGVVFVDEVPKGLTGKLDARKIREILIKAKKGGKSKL
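Biochemical qHTS of compounds, final roughly 60 µM downward over six points, against 10 nM purified firefly luciferase using Km concentrations of substrates (10 uM D-luciferin, 10 uM ATP) in Tris acetate pH 7.5 buffer; luminescence output.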
SMN2 splice up = increases expression of the SMN2 splice variant. HEK293 SMN2-luciferase splicing reporter, luminescence, 30-36 h. Potency, µM (titrated, usually from 46.1 µM), usual class: activators. 210,000 compounds, 2.8% hits; further: nearly all actives have a fitted effect of over 55% in size
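qHTS luciferase splicing reporter: luminescence rises when SMN2 exon 7 is included in transfected HEK293 cells. Compound exposure lasted 30-36 h at 37C, with 4.5 mM final sodium butyrate as control, followed by a ONE-Glo read.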
Rab9 promoter act = Rab9 promoter activation; Huh7 Rab9 promoter-luciferase reporter, luminescence, 24 h; Potency, µM (top dose mostly 9.22 µM), usual class: activators; 320,000 compounds, 2.8% hits; AID 485297; further: nearly all actives have a fitted effect of over 60% in size
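Luciferase signal after 10 min detection reagent at ambient indicates Rab9 promoter upregulation; stably transfected Huh7 cells were treated 24 h with compound in DMSO at 37 °C, 5% CO2.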
ELG1 genotoxic = inducers of genotoxicity in HEK293T ELG1-luciferase cells; Potency, µM (doses to about 46 µM), actives largely listed as activators; AID 504466; 330,000 compounds, 1.3% hits; HEK293T ELG1-luciferase reporter, luminescence, 16 h; further: nearly all actives have a fitted effect of over 60% in size
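After overnight (16 hr) compound treatment at 37 °C, ELG1-luciferase HEK293T cells were lysed with ONE-Glo; luminescence quantified 30 min later at room temperature.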
NPC1 promoter act = activators of NPC1 promoter | Potency, µM (doses to about 9.22 µM), actives largely listed as activators | 320,000 compounds, 2.4% hits | Huh7 NPC1 promoter luciferase reporter, 24 h | AID 485313; further: nearly all actives have a fitted effect of over 60% in size
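Cells: Huh7 expressing luciferase under the NPC1 promoter, 1500/well. Seeded 2 h, compound added, incubated 24 h at 37 °C. Luciferase reagent, 10 min ambient, then luminescence.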
Numbers stand for hits; [ ] = remark or other dose. The call rests on the fitted dose curve; in most records, active means well fitted curve in the direction sought with a large enough effect; inconclusive means small, poorly fitted or top-dose-only effect, or another doubt; inactive means no such curve, though single readings can be large; an effect the other way counts as inactive or inconclusive.

Results for O=C1c2ccccc2C(=O)N1c1cccc(-c2nc3ccccc3o2)c1 ?
FLuc modulator: inactive; SMN2 splice up: inactive; Rab9 promoter act: inactive; ELG1 genotoxic: inactive; NPC1 promoter act: inactive

How did FC(F)Oc1ccccc1/C=N/n1cnc2ccccc21 do in these assays?
FLuc modulator: 24µM; SMN2 splice up: inconclusive; Rab9 promoter act: inactive; ELG1 genotoxic: inactive; NPC1 promoter act: inactive

How did COc1ccccc1OC(=O)CCc1nc2ccccc2s1 do in these assays?
FLuc modulator: 19µM; SMN2 splice up: inactive; Rab9 promoter act: inactive; ELG1 genotoxic: inactive; NPC1 promoter act: inactive

What do the screens show for `Oc1[nH]c2ccccc2c1N=Nc1ccc(F)cc1`?
FLuc modulator: 4.78µM; SMN2 splice up: inactive[1.84 µM]; Rab9 promoter act: inconclusive; ELG1 genotoxic: inconclusive; NPC1 promoter act: inactive

How did CN(C)C(=S)Nc1cccc(F)c1 do in these assays?
FLuc modulator: inactive; Rab9 promoter act: inactive; ELG1 genotoxic: inactive; NPC1 promoter act: inactive

What do the screens show for `CC1(C)OC(=O)C(=CNNc2c(Cl)cc(Cl)cc2Cl)C(=O)O1`?
FLuc modulator: inactive; Rab9 promoter act: inactive; ELG1 genotoxic: inactive; NPC1 promoter act: inactive

How did CCOC(=O)c1cn[nH]c1NC(=S)Nc1ccc(OC)cc1 do in these assays?
FLuc modulator: 0.19µM; Rab9 promoter act: 0.32µM; ELG1 genotoxic: inconclusive; NPC1 promoter act: 0.28µM

What do the screens show for `COc1cc(OC)c2c(c1)OC1Cc3cc(OC)c(OC)cc3C2O1` (stereo not drawn)?
SMN2 splice up: inactive[9.22 µM]

What do the screens show for `CCN(CC)CCn1c(-c2ccccc2)nc2c(NC3CCCCC3)nc(C)nc21`?
SMN2 splice up: inactive

What do the screens show for `O=C(NCCSCc1ccco1)c1ccc(CN2CCOCC2)cc1`?
FLuc modulator: inconclusive; SMN2 splice up: inactive; Rab9 promoter act: inactive; ELG1 genotoxic: inactive; NPC1 promoter act: inactive

How did COc1cccc(C2N=C(c3ccccc3C)NO2)c1OC (stereo not drawn) do in these assays?
FLuc modulator: 9.5µM; Rab9 promoter act: inactive; ELG1 genotoxic: inconclusive; NPC1 promoter act: inactive

What do the screens show for `CCOc1ccc(CCNC(=O)CSCC(=O)Nc2ccc(OC)cc2)cc1OCC`?
FLuc modulator: inactive; Rab9 promoter act: inactive; ELG1 genotoxic: inactive; NPC1 promoter act: inactive

Results for Cc1cccc(Nc2nnc(SC/C(O)=C(\C#N)c3nc4ccccc4[nH]3)s2)c1 ?
FLuc modulator: 16.9µM; SMN2 splice up: inactive; Rab9 promoter act: inactive; ELG1 genotoxic: inactive; NPC1 promoter act: inactive

What do the screens show for `COc1cc(OC)cc(OC(=O)c2ccc3c(=O)n4c(nc3c2)CCC4)c1`?
FLuc modulator: 15.1µM; Rab9 promoter act: inactive; ELG1 genotoxic: inactive; NPC1 promoter act: inactive

How did Cc1cc(Nc2cccc(C(=O)O)c2)n2nc(C)nc2n1 do in these assays?
FLuc modulator: inactive; SMN2 splice up: inactive

Results for COCc1cc(C)nc2oc(C(=O)c3ccccc3)c(N)c12 ?
FLuc modulator: 17µM; SMN2 splice up: inactive; Rab9 promoter act: inactive; ELG1 genotoxic: inactive; NPC1 promoter act: inactive

Results for Cc1ccc(OC(=O)c2ccc([N+](=O)[O-])cc2Cl)cn1 ?
FLuc modulator: 12µM; Rab9 promoter act: inactive[1.84 µM]; ELG1 genotoxic: inactive; NPC1 promoter act: inactive

Results for Clc1ccc(-c2cc(COc3ccccc3)on2)cc1 ?
FLuc modulator: 11µM; SMN2 splice up: inconclusive; Rab9 promoter act: inconclusive; ELG1 genotoxic: inactive; NPC1 promoter act: inactive

Results for COc1ccc(-c2noc(N3CCN(c4cccc(C)c4C)CC3)n2)cc1OC ?
FLuc modulator: inactive

What do the screens show for `COc1cc(OC)c(C(=O)NCC(c2cccs2)N(C)C)cc1OC` (stereo not drawn)?
FLuc modulator: inactive; SMN2 splice up: inactive; Rab9 promoter act: inactive; ELG1 genotoxic: inactive; NPC1 promoter act: inactive

Results for Cc1ccn2c(Nc3ccc(F)cc3)c(-c3ccc(C)o3)nc2c1 ?
FLuc modulator: inactive; SMN2 splice up: inactive

How did Cc1ccccc1NC(=O)CN1CCN(C(=O)c2ccco2)CC1 do in these assays?
FLuc modulator: inactive; Rab9 promoter act: inactive; ELG1 genotoxic: inactive; NPC1 promoter act: inactive

How did C/C(=N\N=c1/sc2ccccc2n1C)c1ccc(N2CCOCC2)cc1 do in these assays?
FLuc modulator: 2.39µM; SMN2 splice up: inactive; Rab9 promoter act: inactive; ELG1 genotoxic: inactive; NPC1 promoter act: inactive

Results for CC1=NN(c2ccc(C)cc2)C(=O)/C1=C\C=C\c1ccccc1 ?
FLuc modulator: inconclusive; SMN2 splice up: inactive; Rab9 promoter act: inactive; ELG1 genotoxic: inactive; NPC1 promoter act: inactive

What do the screens show for `C(=C\c1nc(-c2cccnc2)no1)/c1ccccc1`?
FLuc modulator: 4.8µM; Rab9 promoter act: inconclusive; ELG1 genotoxic: inactive; NPC1 promoter act: inactive

How did COc1ccc(NC(=O)C(C)NS(=O)(=O)c2ccccc2)cc1Cl (stereo not drawn) do in these assays?
FLuc modulator: inactive; SMN2 splice up: inactive; Rab9 promoter act: inactive; ELG1 genotoxic: inactive; NPC1 promoter act: inactive

What do the screens show for `Cc1[nH]n(-c2ccccc2)c(=O)c1C(c1ccccc1C(=O)O)c1c(C)[nH]n(-c2ccccc2)c1=O`?
FLuc modulator: inactive; SMN2 splice up: inactive; Rab9 promoter act: inactive; ELG1 genotoxic: inactive; NPC1 promoter act: inactive

What do the screens show for `COc1ccc(NC(=O)Cn2c(SCc3ccc(F)cc3)nc3cccnc32)cc1OC`?
FLuc modulator: 2.7µM

Results for COc1ccc(N2CCN(C(CNC(=O)C(C)C)c3ccc4c(c3)OCO4)CC2)cc1 (stereo not drawn) ?
FLuc modulator: inactive; Rab9 promoter act: inactive; ELG1 genotoxic: inactive; NPC1 promoter act: inactive

Results for O=C(Nc1nccs1)c1ccc(NC(=O)c2ccco2)cc1 ?
FLuc modulator: 17µM; SMN2 splice up: inconclusive; Rab9 promoter act: 2.8µM; ELG1 genotoxic: inconclusive; NPC1 promoter act: 4µM

How did CC1=NN(c2ccccc2)C(=O)/C1=C\c1cn(C)c2ccccc12 do in these assays?
FLuc modulator: 9.5µM; SMN2 splice up: inactive; Rab9 promoter act: inactive; ELG1 genotoxic: inactive; NPC1 promoter act: inactive

Results for CCc1ccc(Nc2nnc(SCC(=O)Nc3sccc3C(N)=O)s2)cc1 ?
FLuc modulator: 2.13µM; SMN2 splice up: inconclusive; Rab9 promoter act: inactive; ELG1 genotoxic: inactive; NPC1 promoter act: inactive

How did COc1cc(-c2noc(-c3ccc(N(C)C)c([N+](=O)[O-])c3)n2)cc(OC)c1OC do in these assays?
FLuc modulator: 15.1µM

How did CC(=O)c1c(C)[nH]c(C(=O)COC(=O)c2cc(C)oc2C)c1C do in these assays?
FLuc modulator: inactive; Rab9 promoter act: inactive; ELG1 genotoxic: inactive; NPC1 promoter act: inactive

How did O=C(Cn1c(SCc2ccc(F)cc2)nc2cccnc21)Nc1ccccc1F do in these assays?
FLuc modulator: 9.5µM
